Source: PubChem BioAssay
Rows were chosen to be rich in hits. Some 1.7% of all compounds tested hit in one or more screens of this group.
TRPML1 inh – qHTS for Inhibitors of the Human Mucolipin Transient Receptor Potential 1 (TRPML1) | Mucolipin-1 (Homo sapiens), Q9GZU1 | TRPML1-inducible cells, Ca2+ dye fluorescence, FDSS; stronger effect = lower value; inhibition of EC80 agonist-evoked calcium signal | activity change, negative = inhibition, % (test concentration not listed) | 390,000 compounds, 0.02% hits | AID 624415, 2012; in the data active means activity change below about -50%; inconclusive means between about -30% and that limit;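 further: stimulus is agonist 54-4 at its EC80 concentration; on the % scale 0 is the no-effect control and ±100 the full control effect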
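TRPML1-DL cells, Tet-induced overnight (~16 h, 37 °C) at 1,500 cells/well, were loaded with Ca8 no-wash dye plus quencher for 45-90 min at room temperature. Compounds were pinned during FDSS kinetic reading; agonist 54-4 at EC80 (4 uM final) then added.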
KCNH2 3.1 block – qHTS for Inhibitors of KCHN2 3.1: Mutant qHTS. Potassium voltage-gated channel subfamily H member 2, brain isoform KCNH2 3.1 (human). U2OS KCNH2 3.1, thallium flux FluxOr; stronger effect = lower value. 340,000 compounds, 0.95% hits. AID 720553, 2013. activity change, % (tested at about 1.8 µM);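 active means maximum activity change below -70%; inconclusive means maximum activity change from -70% to -50%; inactive means maximum activity change above -50%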;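 further: thallium influx rate constant from kinetic fluorescence after stimulation buffer; on the % scale 0 is the no-effect control and ±100 the full control effect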
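Thallium flux via FluxOr fluorescence (Red40 quencher, 45 min loading) in U2OS cells virally expressing the KCNH2 3.1 isoform (1.77 x 10^8 /mL virus, overnight at 37 C). Rate constants from 2-min kinetic reads post-stimulation, normalised to positive and negative controls.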
KCNH2 WT inh – qHTS for Inhibitors of KCHN2 3.1: Wildtype qHTS; activity change, % at 1.84 µM; U2OS, BacMam KCNH2, thallium flux FluxOr; stronger effect = lower value; Voltage-gated inwardly rectifying potassium channel KCNH2 (Homo sapiens), Q12809; 340,000 compounds, 0.37% hits;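 active means maximum activity change below -70%; inconclusive means maximum activity change between -70% and -50%; inactive means maximum activity change above -50%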; further: on the % scale 0 is the no-effect control and ±100 the full control effect
Target sequence (Q12809 whole entry, looked up): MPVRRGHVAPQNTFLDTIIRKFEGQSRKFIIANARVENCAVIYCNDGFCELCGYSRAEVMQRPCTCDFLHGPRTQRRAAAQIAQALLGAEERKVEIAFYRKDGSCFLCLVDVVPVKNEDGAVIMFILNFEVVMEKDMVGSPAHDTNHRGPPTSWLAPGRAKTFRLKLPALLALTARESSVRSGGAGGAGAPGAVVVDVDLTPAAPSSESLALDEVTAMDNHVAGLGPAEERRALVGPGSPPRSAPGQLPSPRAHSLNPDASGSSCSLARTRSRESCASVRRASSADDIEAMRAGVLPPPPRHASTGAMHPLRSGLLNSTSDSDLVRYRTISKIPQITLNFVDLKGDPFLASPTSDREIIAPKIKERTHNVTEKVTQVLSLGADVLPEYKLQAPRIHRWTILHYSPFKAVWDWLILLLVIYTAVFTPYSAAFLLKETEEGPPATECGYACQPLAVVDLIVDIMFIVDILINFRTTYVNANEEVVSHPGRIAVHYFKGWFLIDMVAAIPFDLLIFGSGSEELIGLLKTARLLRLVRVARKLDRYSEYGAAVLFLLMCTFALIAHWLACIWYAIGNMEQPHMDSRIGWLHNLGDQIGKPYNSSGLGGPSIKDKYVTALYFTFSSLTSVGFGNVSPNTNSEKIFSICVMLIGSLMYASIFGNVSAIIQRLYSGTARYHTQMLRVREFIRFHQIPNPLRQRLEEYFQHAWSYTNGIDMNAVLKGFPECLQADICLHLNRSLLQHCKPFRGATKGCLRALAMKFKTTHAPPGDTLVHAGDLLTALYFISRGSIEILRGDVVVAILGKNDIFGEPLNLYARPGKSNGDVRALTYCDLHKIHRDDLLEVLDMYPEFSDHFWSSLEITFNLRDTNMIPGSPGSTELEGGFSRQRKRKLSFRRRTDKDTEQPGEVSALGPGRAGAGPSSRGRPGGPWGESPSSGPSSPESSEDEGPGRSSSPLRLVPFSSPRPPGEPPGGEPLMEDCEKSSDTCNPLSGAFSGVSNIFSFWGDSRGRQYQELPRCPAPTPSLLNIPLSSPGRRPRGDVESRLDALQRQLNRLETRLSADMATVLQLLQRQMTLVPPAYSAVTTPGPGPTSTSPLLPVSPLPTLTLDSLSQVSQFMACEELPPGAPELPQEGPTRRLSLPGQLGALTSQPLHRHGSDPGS
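U2OS cells were transduced with wild-type KCNH2 virus (2.03 x 10^8 / mL) for 4 h at room temperature, then cultured overnight at 37 C. Thallium flux was read with FluxOr dye. Rate constants were normalized to DMSO controls.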
TRPML1 ag – qHTS for Agonists of the Human Mucolipin Transient Receptor Potential 1 (TRPML1); activation, % (concentration not given with the values); 410,000 compounds, 0.12% hits; TRPML1-expressing cells, Ca2+ dye fluorescence, FDSS; in the data active means activation above about 50%; inconclusive means mostly about 30% to 49%; further: 0% is about no effect
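TRPML1-DL cells, Tet-induced overnight (~16 h, 37 degrees C), loaded 45-90 min at room temperature with Ca8 no-wash calcium dye plus quencher. FDSS fluorescence: 10 s baseline, compound pin-transfer, 110 s agonist read, then EC80 54-4 (4uM final) and 110 s antagonist read.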
TRHR ag – qHTS for Small Molecule Agonists and Allosteric Enhancers of Human TRH Receptor: Primary Screen for Agonists. activation, % at 2 µM. TRHR cells, calcium flux fluo-8, FDSS agonist mode. 360,000 compounds, 0.18% hits. Thyrotropin-releasing hormone receptor (Homo sapiens), P34981; in the data active means activation above about 30%; further: 0% is about no effect
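Agonist-mode FDSS calcium read (Ex 480/Em 530, 1 s cycles) in 1536-well TRHR cells with fluo-8 dye, after 10-cycle baseline and 23 nL compound addition; TRH at EC20 (10 nM final) added afterwards for the enhancer phase.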
TRHR PAM – qHTS for Small Molecule Agonists and Allosteric Enhancers of Human TRH Receptor: Primary Screen for Enhancers. Thyrotropin-releasing hormone receptor (Homo sapiens), P34981. TRHR cells, fluo-8 calcium fluorescence, EC20 TRH enhancement. enhancement, % at 2 µM. 360,000 compounds, 0.66% hits; in the data active means enhancement above about 30%; further: 0% is about no effect
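Enhancer read-out: after compound pinning and an initial kinetic agonist-mode read, an EC20 of TRH (10 nM final) was injected and fluo-8 calcium signal (Ex 480/Em 530) followed at 1 s/cycle for 100 cycles in TRHR-expressing cells.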
Numbers without * were called inactive; ? = inconclusive; . = no result given.

SMILES	TRPML1 inh	KCNH2 3.1 block	KCNH2 WT inh	TRPML1 ag	TRHR ag	TRHR PAM
Cn1ccc(/C=N/N=C2/NC(=O)CS2)n1	-9.3	1.7	-12.9	0.8	-0.6	4.7
CN(C)c1ccc(/C=C2\SC(=S)N(Nc3ncc(C(F)(F)F)cc3Cl)C2=O)cc1	-4.0	-73.3*	-132.5*	52.8*	79.8*	27.3
O=C(COC(=O)c1ccccc1Nc1ccccc1)c1ccccc1	-10.0	5.6	-269.4*	0.9	0.7	1.2
Cc1cc(C)cc(Cn2ncc3c4sc(C)cc4n(C)c3c2=O)c1	.	.	.	.	-1.5	8.2
CCCCCCN1C=C/C(=C\C=C(C#N)C#N)c2ccccc21	36.6	-105.4*	-147.7*	1.7	2.0	-4.0
N=c1sccn1CC(=O)Nc1cccc(S(=O)(=O)N2CCCCCC2)c1	11.3	-70.9*	.	0.6	0.1	-0.5
Clc1ccc(CSc2nnc(-c3ccncc3)s2)cc1	36.8	21.8	-1.3	2.4	-1.8	-5.1
CN=C(C)c1c(O)c2ccccc2oc1=O	-0.5	1.0	-7.6	0.5	0.3	-4.9
CCOc1ccc(CNc2ccc3c(c2)ncn3C(C)(C)C)cc1	-6.1	-110.1*	23.7	-0.1	-0.5	-2.4
Cc1cc(OCC(=O)Nc2ccc(CN3CCCCC3)cc2)ccc1Cl	16.9	-85.6*	12.6	1.5	1.6	-6.8
CCOc1ccccc1/C=C/c1onc(C)c1S(=O)(=O)N1CCC(C(=O)N(CC)CC)CC1	24.5	-95.2*	3.5	1.1	1.9	-2.5
Cc1sc2ncn(CC(=O)NCCCC(=O)N3CCN(Cc4ccc5c(c4)OCO5)CC3)c(=O)c2c1C	10.4	-10.3	0.9	-0.4	-0.3	30.8*
CCOC(=O)c1ccc(-n2c(CN3CCN(CCO)CC3)nc3ccc([N+](=O)[O-])cc3c2=O)cc1	3.9	2.9	2.5	-0.5	-0.2	37.4*
CCC(=O)Nc1cccc(SC)c1	-9.7	-83.1*	0.0	-0.5	0.6	8.4
COc1ccc(C)cc1-n1nnnc1SCC1CCCO1 (centres undefined)	4.5	2.0	-107.3*	-0.4	-0.2	0.2
O=C(CSCc1ccccc1)N=Nc1c(O)[nH]c2ccccc12	2.8	-1.8	-3.0	5.9	-1.3	1.3
CC1CC(C)CN(C(=O)COC(=O)c2ccc3ccccc3n2)C1 (centres undefined)	-14.8	0.1	-12.9	0.1	0.2	6.0
CC1/C(=N/O)C(CN(C)C)C2CC1C2(C)C (centres undefined)	-6.0	12.3	-291.4*	-0.5	0.8	3.8
CSc1ccc(/C=N/NC(=O)CN2CCN(Cc3ccccc3Cl)CC2)cc1	-5.3	-82.2*	28.5	1.1	-0.4	2.6
CNCC(=O)c1c[nH]c2ccccc12	.	.	.	-0.7	.	.
Cc1ccc(C)c(NCC(=O)NNC(=S)Nc2ccccc2)c1	0.5	21.4	-74.5*	-0.8	-0.7	16.1
CC(=O)Nc1cccc2c1C(=O)N(c1ccccc1C)C2=O	6.2	26.3	3.1	0.7	0.1	-0.7
Cc1cc(Cl)ccc1OCC(O)CNCCc1ccc(S(N)(=O)=O)cc1 (centres undefined)	8.7	-98.5*	?	6.8	1.4	-17.9
CCCn1c(=O)c2sccc2n2c(CCCC(=O)NCc3cccnc3)nnc12	29.3	3.6	3.8	0.6	0.6	-7.7
Cc1ccc(NC(=O)c2c(C(=O)Nc3ccccc3)sc3nc(C)cc(=O)n23)cc1	-4.0	-103.4*	3.6	0.7	0.6	1.0
SMILES	TRPML1 inh	KCNH2 3.1 block	KCNH2 WT inh	TRPML1 ag	TRHR ag	TRHR PAM
COc1cc(N)c(Cl)cc1C(=O)OC(C)C(=O)Nc1cccc(S(=O)(=O)N2CCOCC2)c1 (centres undefined)	-4.6	7.1	-0.2	-0.1	1.7	-4.5
COc1ccc(NC(=O)CN(C)C(=O)c2ccccc2OC)cc1	-2.3	-2.0	-10.6	-0.6	0.7	35.3*
CC1CCC(N2CC(=O)N(C3CCCC3)C(c3ccc(Cl)cc3)C2=O)CC1 (centres undefined)	-0.4	.	.	1.0	-0.2	31.0*
CCOC(=O)CNC(=O)Nc1cccc(Cl)c1C	3.0	-2.0	0.5	0.5	1.0	-0.1
CCN1CCc2c(sc(NC(=O)c3ccc(S(=O)(=O)N(C)c4ccccc4)cc3)c2C(=O)NC)C1	0.4	12.5	-6.6	60.7*	47.7*	7.2
O=C(c1cc(F)ccc1F)C1CCCN(Cc2cccn2-c2ccccn2)C1 (centres undefined)	3.8	17.1	-36.1	-0.4	0.8	-2.9
CCOc1ccccc1NC(=O)c1cc2ccc3cccnc3c2[nH]1	59.7	.	.	5.2	-1.1	32.1*
Cc1cccc(Cn2ncc3c4sc(C)cc4n(C)c3c2=O)c1	.	.	.	.	0.2	8.1
CCCC(=O)c1c[nH]c(C(=O)N2CCOCC2)c1	52.6	-19.4	7.4	0.6	0.8	36.4*
O=C(O)COc1ccccc1/C=N/NC(=O)Cc1csc(Nc2cccc(C(F)(F)F)c2)n1	-5.8	11.9	-2.6	-0.1	0.6	36.3*
CN1CCN(CC(=O)Nc2sc3c(c2C(=O)Nc2ccccc2)CCCC3)CC1	8.3	-95.4*	-91.6*	0.6	0.3	7.8
Cc1cc(C)cc(NC(=O)CCN2C(=O)c3ccccc3S2(=O)=O)c1	34.2	0.6	-6.1	-0.1	-0.9	-5.6
CS(=O)(=O)c1ccc(Cl)c(NC(=O)c2cc(S(=O)(=O)N3CCOCC3)ccc2N2CCCC2)c1	-6.6	?	38.2	-0.2	-0.3	2.4
c1ccc(-c2noc(CSc3nnc(Cc4cccs4)n3-c3ccccc3)n2)cc1	-0.6	-15.3	4.9	-0.4	1.0	40.2*
Cc1ccc2c(c1)C/C(=C/c1ccc(N(C)C)cc1)C2=O	.	.	.	55.2*	.	.
Cc1cc(C(F)(F)F)c(C#N)c(SCC(=O)NC(C)(C)C)n1	-20.7	?	9.9	0.9	-0.2	-2.9
